Records with an inconclusive call do not appear. Where a call stands in place of a potency, no number is given. Values without a mark were called inactive. Calls of active or inactive are those of the source. The call rests on the fitted dose curve; in most records, active means well fitted inhibition curve with a large enough effect in the signal ratio in the repeat runs (not every such curve was filed as active); inconclusive means weak or mixed curves, or effect the other way; inactive means flat fitted curve, though single readings scatter; the % refers to the signal ratio.
assay: cAMP Responsive Elements (CRE) small molecule antagonists, cell-based qHTS assay (AID 1963591); conditions: CRE-bla HEK293T, beta-lactamase FRET ratio; series mostly up to 92.4 µM
From the text: U.S. Tox21 Program National Center for Advancing Translational Sciences [NCATS] Division of Preclinical Innovation [DPI] U.S. Environmental Protection Agency [EPA] National Institutes of Environmental Health Sciences [NIEHS] National Toxicology Program [NTP] U.S. Food and Drug Administration [FDA] Tox21 Assay Overview: CREB (cyclic-AMP Responsive Element Binding Protein) is a cellular transcription factor. It binds to certain DNA sequences called cAMP Responsive Elements (CRE) and regulates the transcription of the genes. […] This cell line can be used to find agonists/antagonists of the cyclic AMP signaling pathway. The activation of the report gene under culture conditions can be detected by fluorescence intensity. This cell line has been used to screen the Tox21 10K compound library to […].
Tox21 Assay Protocol Summary: CRE-bla Hek 293T cells were suspended in assay medium (DMEM containing 10% dialyzed FBS, 0.1 mM NEAA, 1 mM sodium pyruvate and 25 mM HEPES) and dispensed at 2,000 cells/4 uL /well into 1536-well black wall/clear bottom plates using a Multidrop Combi (ThermoFisher Scientific, Waltham, MA) dispenser. After the assay plates were incubated at 37 C/5% CO2 for 18 hrs, 23 nL of compounds dissolved in DMSO, positive controls or DMSO only was transferred to the assay plate by a pintool workstation (Kalypsys, San Diego, CA), followed by addition of 1 […] uL of 1.25uM NKH477 (0.25 uM as final concentration) in assay medium using a Flying Reagent Dispenser (Aurora Discovery, San Diego, CA). The plates were incubated at 37 C and 5% CO2 for 3 hrs. Then 1 uL of LiveBLAzer B/G FRET substrate (Invitrogen, Carlsbad, CA) was added to each well using Bioraptr Flying Reagent Dispenser (FRD, Aurora Discovery, San Diego, CA). The plates were incubated at room temperature for 2 h.
Potency means the concentration at half of the fitted maximal effect.

| SMILES | Potency | activity change, negative = inhibition |
| --- | --- | --- |
| O=C(Cn1ccnc1[N+](=O)[O-])NCc1ccccc1 | inactive |  |
| CC(=O)OC1CC(C)OC(C)O1 (stereo not given) | inactive |  |
| CC1(C)[C@@H]2CC[C@@]1(C)[C@H](O)C2 | inactive |  |
| N[C@@H](Cc1c[nH]c2ccc(O)cc12)C(=O)O | inactive |  |
| CCSC(=O)N(CC)CC | inactive |  |
| CCOC(=O)c1cccc(N)c1 | inactive |  |
| NC(=O)N[C@@H](CCC(=O)O)C(=O)O | inactive |  |
| CCCCC(CC)COC(=O)c1ccc(O)cc1 (stereo not given) | 40.3 µM (active) |  |
| NCCN1CCNC1=O | inactive |  |
| C1=Cc2ccccc2C1 | inactive |  |
| O=C(O)c1ccc(OCCCOc2ccc(C(=O)O)cc2)cc1 | inactive |  |
| CCC(C)S (stereo not given) |  | -3.11% [at 3.27 µM] |
| O=C(O)CNc1ccccc1 | inactive |  |
| O=C(Oc1ccccc1)c1ccccc1 | inactive |  |
| COc1c(Cl)ccc(Cl)c1C(=O)O | inactive |  |
| O=C(O)c1cc(=O)[nH]c(=O)[nH]1 | inactive |  |
| CCCCC(CC)C(=O)OCCOCCOCCOC(=O)C(CC)CCCC (stereo not given) | inactive |  |
| CCCCCCCO | inactive |  |
| O=C(c1ccc2c(c1)C(=O)OC2=O)c1ccc2c(c1)C(=O)OC2=O | inactive |  |
| CCCCCC(C)=O | inactive |  |

| SMILES | Potency | activity change, negative = inhibition |
| --- | --- | --- |
| Cc1cccc(N(C)C(=S)Oc2ccc3ccccc3c2)c1 | inactive |  |
| CC(C)(C)NCC(O)COc1ccccc1OCC1CCCO1 (stereo not given) | inactive |  |
| CCCCc1ccc2cccc(S(=O)(=O)O)c2c1 | inactive |  |
| CCOc1c(N2CCOCC2)cnn(C)c1=O | inactive |  |
| COc1ccc2c(c1)CCCC2=O | inactive |  |
| Nc1nc(N)nc(-c2ccccc2)n1 | inactive |  |
| CCCC(=O)CC | inactive |  |
| CC1CC(OC(=O)c2ccccc2O)CC(C)(C)C1 (stereo not given) | inactive |  |
| CCNc1cc(O)ccc1C | inactive |  |
| COc1ccc2nc(N)sc2c1 | inactive |  |
| Oc1ccc(C(c2ccc(O)cc2)C(Cl)(Cl)Cl)cc1 | inactive |  |
| CCCCCCCCCCCCCCCCBr |  | -0.0105% [at 18.9 µM] |
| Cc1c(N)cccc1C(F)(F)F | inactive |  |
| O=C(O)c1ccccc1OP(=O)(O)O | inactive |  |
| CC(=O)OCCN(CCOC(C)=O)c1ccc(N=Nc2ccc([N+](=O)[O-])cc2C#N)cc1 | inactive |  |
| CC1(C)COCN1 | inactive |  |
| O=C(O)c1cc(O)c(O)c(O)c1 | inactive |  |
| CCC(CO)CO | inactive |  |
| CC(O)CNCC(C)O (stereo not given) | inactive |  |
| C/C(=C(\CCO)SS/C(CCO)=C(\C)N(C=O)Cc1cnc(C)nc1N)N(C=O)Cc1cnc(C)nc1N | inactive |  |

From PubChem BioAssay (Tox21)
